Drawing on PubChem BioAssay AID1272365 (Small Molecule Screening Facility, UW Madison, 2018), this text covers inhibition for 60 molecules.

“And” between values parts separate entries of the source, which are not always exact repeats. Identical values can stand only once. In all, about 430,000 compounds went through this assay and about 2,600 (0.6%) were called active. This excerpt belongs to a sample that is enriched for actives. A number with no mark means an inactive call. Cut-off read from the data, not from the text of the source: active = inhibition mostly above about 37% (no sharp cut-off); inactive = mostly below about 20%.

This experiment has as its system PriA–SSB C-terminal tail interaction (Klebsiella pneumoniae). Description: inhibitors of Klebsiella pneumoniae PriA binding to SSB C-terminal tail, primary screen, biochemical, AlphaScreen (AID 1272365).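 For inhibition: plate controls were negative control peptide for no effect and reference peptide for full effect.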 As to conditions: AlphaScreen SSBct-PriA binding, biotinylated peptide; at 33 µM, active compounds read high.
Take `O=C1CCC(C(=O)Nc2nc(CC(=O)N3CCN(c4ccccn4)CC3)cs2)N1` (stereo not given): the inhibition was 8%.
As for `COc1ccc(-c2nc3n(c2Br)CCC3)cc1`, the figure is 18.6%.
As for `COc1ccc(-c2cnc(SCC(=O)Nc3nccs3)n2-c2cccc(Cl)c2)cc1`, the figure is -6%.
As for `CCOc1ccc(-c2cn(S(=O)(=O)c3cccc4nsnc34)nc2N)cc1`, the figure is 40.5% (active); as for `Cc1cc(OC2CN(C(=O)C(C)(C)Oc3ccc(Cl)cc3)C2)cc(=O)n1C`, -5%.
Turning to `O=C(c1ccc(-n2cccc2)cc1)N1CCC[C@H](Cc2nc(-c3ccsc3)no2)C1`, the inhibition was 31% (active).
For `O=C(Nc1nncs1)c1ccc(S(=O)(=O)NC2CC2)cc1` the value was 0% and -28%; for `Cc1cccc(C(=O)Nc2nnc(Cc3c[nH]c4ccccc34)s2)c1`, 6.73%; for `Cc1ccccc1-c1nc(CSc2nc(C)c(Cc3ccccc3)c(=O)[nH]2)c(C)o1`, 7%.
As for `COCCN1CCCc2ccc(NC(=O)c3ccc(OC)cc3)cc21`, the inhibition is 45%.
As for `O=C(O)/C=C\C(=O)NCc1ccc2c(c1)OCO2`, the inhibition was -5%.
For the molecule `Cc1nc(N2CCCC2)nc(C)c1NC(=O)c1cccc(Cl)c1`, the inhibition was -6%.
As for `COc1ccccc1-n1cnc2cc(NS(=O)(=O)c3ccccc3)ccc21`, the figure is 73.9% (active); as for `COc1cc2nc(SCc3cc(=O)n4cc(Cl)ccc4n3)n3nc(C)nc3c2cc1OC`, -5%.
As for `O=CN1CCN(C(=O)c2ccc(Br)o2)CC1`, the figure is -5.54%; as for `CC(C)Sc1nc(N2CCCC2)c2cnn(CCNC(=O)c3cccs3)c2n1`, -8%; as for `Cc1cccc(N2CCN(C(=O)CCc3csc4nc(-c5ccccc5)cn34)CC2)c1`, -16%.
For `COC(=O)c1ccc(C=NNC(=O)CNc2cccc(C)c2)cc1` the value was -5.68%; for `Cc1ccc(Nc2nc(-c3ccccn3)cs2)cc1C`, 108% (active).
As for `O=C1/C(=C/c2cccs2)Oc2c1ccc1c2CN(Cc2ccccn2)CO1`, the inhibition was 101% (active).
For `Cc1cc(C)c(S(=O)(=O)Nc2ccc3c(c2)CCCN3C(=O)c2ccco2)c(C)c1` the value was 0%.
As for `CSc1ccccc1NC(=O)C(=O)NC[C@]1(O)CCc2ccccc2C1`, the figure is -6%.
As for `Cc1cc([N+](=O)[O-])c(NC2CCCCC2)c([N+](=O)[O-])c1`, the figure is 80.5% (active).
Turning to `COc1ccc(N2CCN(c3ccc([N+](=O)[O-])nc3)CC2)cc1`, the inhibition was 3.99%.
Take `O=C(COC(=O)c1cccc(I)c1)c1ccc(-n2nncc2-c2ccccc2)cc1`: the inhibition was -4%.
For `O=C(NCCN1CCOC(c2ccccc2)C1)C1CC1` (stereo not given) the value was -7%; for `S=c1[nH]nc(COc2ccccc2)o1`, -8%.
As for `CC(=O)NC(Cc1ccccc1)C(=O)NC1CCN(c2ncccc2[N+](=O)[O-])CC1` (stereo not given), the figure is -3.58%; as for `O=C(ON=Cc1ccc(N2CCCCC2)c([N+](=O)[O-])c1)c1c(F)cccc1F`, 41.1% (active); as for `OC(COCc1ccco1)CN1CCN(c2ccccc2)CC1` (stereo not given), -2.32%.
For `Cc1ccnc(N/C=C(/NC(=O)c2ccccc2)C(=O)N/N=C/c2ccc(Cl)cc2)n1` the value was “inactive”; for `COc1ccc(-c2nnc(SCC(=O)Nc3cccnc3Cl)n2C)cc1`, 2.83%.
As to `Cn1nc2cc(Br)ccc2c1C(=O)N1CCc2ncncc2C1`, the inhibition was 1%.
For `NC(=O)CSc1ccc2nnc(-c3ccccn3)n2n1` the value was 72% (active); for `CN(C)c1ccc(/C=N\NC(=O)c2ccccc2O)cc1`, -18%.
As for `O=C(Cc1nnc(-c2ccc3ncccc3c2)o1)NCc1ccc(Cl)cc1`, the figure is 2%; as for `CC1(C)N=C(c2ccccn2)C(C)(C)N1O`, -5.91%.
As for `CC(=O)Nc1ccc(S(=O)(=O)N2CCN(S(=O)(=O)c3ccc(C)cc3)CC2)cc1`, the figure is -19%; as for `CN1CCCc2cc(CCNC(=O)C(=O)Nc3ccc4c(c3)OCCO4)ccc21`, -11%.
`CCCCN(C1CCS(=O)(=O)C1)S(C)(=O)=O` (stereo not given): the inhibition is 10%.
As for `Cc1cc(NC(=O)C(=O)NCc2cccnc2)ccc1N1CCCC1=O`, the figure is 0%.
As for `COc1cc(OC)c2ccc(=O)oc2c1C(CCN1CCN(c2ccccc2)CC1)c1ccc2c(c1)OCO2` (stereo not given), the figure is 41.6% (active); as for `COc1ccc2nc(N=C(N)NC(=O)N3c4ccccc4Sc4ccccc43)nc(C)c2c1`, -5.89%.
For `Cc1ccccc1OCC(=O)NCCS(=O)(=O)N1CCN(Cc2ccccc2)CC1` the value was -5%; for `Cc1cc(F)ccc1S(=O)(=O)N1CCCOC1CNC(=O)C(=O)NCCC1=CCCCC1` (stereo not given), 2.41%.
Take `Brc1ccc(-c2nn[nH]n2)cc1`: the inhibition is -6.63%.
Take `C[C@H](O)CN1CCN(C(=O)c2nc3ccccc3s2)CC1`: the inhibition was -1%.
For `CCCN1CCCc2cc(CCNS(=O)(=O)Cc3cccc(C)c3)ccc21` the value was 73% (active); for `CCSc1ccccc1C(=O)N1CCN(C(=O)C2CC2c2ccccc2)CC1` (stereo not given), -7%; for `CCCCn1c(NS(=O)(=O)c2ccc(Cl)cc2)c(S(=O)(=O)c2ccc(C)cc2)c2nc3ccccc3nc21`, 54.8%.
For `O=C1C(=O)N(CN2CCN(C(c3ccccc3)c3ccccc3)CC2)c2ccccc21` the value was -1%; for `O=C(NNC(=O)c1ccccc1[N+](=O)[O-])Nc1ccccc1C(F)(F)F`, -2.15%.
As for `Cc1cc(SCC(=O)N2CCCc3ccccc32)n2ncc(-c3ccccc3)c2n1`, the inhibition is -7%.
On to `c1ccc(-c2ccc(-c3csc4ncnc(N5CCCCCC5)c34)cc2)cc1`, for which the inhibition is -3%.
As for `Cc1cc(-c2nnc(NC(=O)C(c3ccccc3)c3ccccc3)o2)n(C)n1`, the figure is 61% (active).
For `c1ccc(-c2nc3ccc4ncccc4c3nc2-c2ccccc2)cc1` the value was -12%.
As for `CC(C)(C)NC(=O)COC(=O)c1cc(Cl)ccc1[N+](=O)[O-]`, the figure is 6.97%.
With `COc1ccc(N2CCN(C(=S)Nc3ccc(C(C)=O)cc3)CC2)cc1`, the inhibition was 5%.
For `COc1ccc(NC(=O)Cn2ncn3nc(-c4ccc(F)cc4)cc3c2=O)cc1Cl` the value was 6%; for `COc1ccc(S(=O)(=O)N2CCOCC2)cc1NC(=O)CSc1cc(C)ccc1C`, 49.7% (active).
